Source: PubChem BioAssay
The list is not random: actives were taken first. Their share in the collection is about 2.5%.
Cruzain inh noDet: qHTS Assay for Promiscuous and Specific Inhibitors of Cruzain (without detergent) | Cruzipain (Trypanosoma cruzi), P25779 | purified cruzain, Z-FR-AMC fluorescence, no detergent | Potency, µM, inactives show max response, negative = inhibition, hits mostly inhibitors | 200,000 compounds, 2.3% hits | AID 1476, 2009;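 further: plate controls were enzyme without inhibitor for no effect and buffer without enzyme for full effect; nearly all actives have a fitted effect of over 40% in size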
Target sequence (P25779 123-467 limits assumed): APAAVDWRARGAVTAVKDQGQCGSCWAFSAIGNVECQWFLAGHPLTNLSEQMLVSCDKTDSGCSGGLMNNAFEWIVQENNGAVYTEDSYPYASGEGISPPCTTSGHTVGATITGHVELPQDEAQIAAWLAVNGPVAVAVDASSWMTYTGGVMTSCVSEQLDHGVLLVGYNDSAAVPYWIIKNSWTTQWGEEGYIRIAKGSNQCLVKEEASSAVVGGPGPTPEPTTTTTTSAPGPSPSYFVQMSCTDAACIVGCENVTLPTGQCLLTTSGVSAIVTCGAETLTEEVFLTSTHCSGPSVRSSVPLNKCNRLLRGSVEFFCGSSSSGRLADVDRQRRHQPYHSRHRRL
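Purified cruzain at 1.5 nM, pre-incubated 15 min with compound at room temperature in 100 mM sodium acetate pH 5.5, 5 mM DTT, 0.00005% Triton X-100. Reaction started with 2 uM Z-FR-AMC; AMC fluorescence increase over 60 s gives rate.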
Cruzain Triton: qHTS Assay for Promiscuous and Specific Inhibitors of Cruzain (with detergent) | Potency, µM, inactives show max response, negative = inhibition, usual class: inhibitors | Cruzipain (Trypanosoma cruzi), P25779 | 200,000 compounds, 0.43% hits | purified cruzain, Z-FR-AMC fluorescence, 0.01% Triton | AID 1478, 2009;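 further: plate controls were neutral wells for no effect and buffer without enzyme for full effect; nearly all actives have a fitted effect of over 40% in size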
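Detergent-containing run (0.01% Triton X-100) in acetate buffer pH 5.5 with 5 mM DTT: enzyme at 1.5 nM final, 15 min compound preincubation at room temperature, then 2 uM Z-FR-AMC substrate. Activity taken as 60 s fluorescence increase at 360/450 nm.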
The depositor's hits bear a star; ? = inconclusive. The call rests on the fitted dose curve; in most records, active means well fitted curve in the direction sought with a large enough effect; inconclusive means small, poorly fitted or top-dose-only effect, or another doubt; inactive means no such curve, though single readings can be large; an effect the other way counts as inactive or inconclusive. Potency means the concentration at half of the fitted maximal effect.

SMILES	Cruzain inh noDet	Cruzain Triton
COc1ccc(OC)c(NC(=O)CN2C(=O)CCc3cc(S(=O)(=O)N4CCCCC4)ccc32)c1	?	-5%
Cc1ccc(-c2cc(-c3ccccc3)c(C#N)c(SCC(O)CS(=O)(=O)Cc3ccccc3)n2)cc1 (centres undefined)	10µM*	-3%
Cc1ccc(C)c(CN2C(=O)c3ccccc3S(=O)(=O)c3ccc(C(=O)Nc4cc(F)ccc4F)cc32)c1	16µM*	-2%
O=S(=O)(c1ccc(NC(=S)NCCC(c2ccccc2)c2ccccc2)cc1)N1CCOCC1	25µM*	-12%
O=C(Nc1cccc(-c2nc3ccccc3o2)c1)c1ccc(-c2ccc(Br)cc2)o1	?	-2%
O=S(=O)(NCCc1cn2ccccc2n1)c1ccc(F)c(C(F)(F)F)c1	-11%	25µM*
Cc1ccc(-c2nnn(CC(=O)NCCC3=CCCCC3)n2)cc1	?	8%
Cc1cccc2cc(COC(=O)C3CCCO3)c(=O)[nH]c12 (centres undefined)	1.6µM*	-1%
COc1ccc([N+](=O)[O-])cc1COc1cc(C)cc2oc(=O)cc(-c3ccccc3)c12	32µM*	0%
COc1ccc(NC(=O)c2ccc3c(=O)n(Cc4ccco4)c(=S)[nH]c3c2)c(OC)c1	?	-3%
CCOc1ccc2nc(NC(=O)CS(=O)(=O)c3ccc(Cl)cc3)sc2c1	5µM*	-10%
CCCOc1ccc(/C=N/NC(=S)Nc2ccccc2[N+](=O)[O-])c(O)c1	4µM*	-5%
Cc1cccn2c(=O)c3cc(C(=O)NCCc4ccccc4)c(=N)n(CCCn4ccnc4)c3nc12	?	0%
CCOc1ccc(NS(=O)(=O)c2ccc(C(=O)N(C)C)s2)cc1	-7%	2%
O=C(O)CNC(=O)/C(=C/c1ccco1)NC(=O)/C=C/c1ccccc1	2%	-6%
O=C(NCCNC[C@@H](O)COc1ccc(O)cc1)N1CCOCC1	-4%	4%
Fc1ccccc1COc1ccc(/C=N/NC(=S)NCc2ccccc2)cc1	6.3µM*	-1%
Cc1cc(-n2c(C)cc(C(=O)CN3C(=O)NC4(CCCCC4C)C3=O)c2C)no1 (centres undefined)	-30%	6%
CC(=O)N1CCc2c(sc3c2c(=O)n(-c2ccccc2Cl)c(=O)n3Cc2cccc(C)c2)C1	?	-3%
Cc1ccc(NC(=O)C2CCC(CNS(=O)(=O)c3ccc4c(c3)CCCC(=O)N4)CC2)cc1F (centres undefined)	0%	-2%
O=C(NCc1ccc2[nH]c3c(c2c1)CCCC3)c1ccc(S(=O)(=O)N2CCCCC2)cc1	?	-3%
O=C(Nc1cccc(C(F)(F)F)c1)N1CC2CCCN2c2ccccc21 (centres undefined)	?	-4%
Cc1ccc2nc(-c3ccc(NC(=O)COC(=O)c4ccco4)cc3)sc2c1	?	-2%
Nc1ccc(O)c(-c2nc3ccccc3s2)c1	3.2µM*	-24%
O=C(CN1CCN(c2nc(-c3ccccc3)cs2)CC1)Nc1ccc2c(c1)OCO2	25µM*	2%
SMILES	Cruzain inh noDet	Cruzain Triton
CCCc1nc(NC(C)=O)c(C#N)c(-c2ccco2)c1CC	11%	-3%
CCOC(=O)N1[C@@H]2C=C(C)[C@@H]2[C@@H]2[C@@H](C)C(=O)N21	13µM*	13µM*
COc1cc2c(C#N)c(N3CCCCC3)nc(N)c2c(N)n1	-28%	-13%
Cc1sc2nc(SCC(=O)NCc3ccco3)n(Cc3ccccc3)c(=O)c2c1C	4%	-3%
Cc1cc(-c2csc(NC(=O)c3ccc(C#N)cc3)n2)c(C)n1Cc1ccco1	7.9µM*	-3%
CC(NC(=O)Cc1ccccc1)c1nc2ccccc2[nH]1 (centres undefined)	-22%	1%
FC(F)(F)c1nc2ccc(SSc3ccc4nc(C(F)(F)F)[nH]c4c3)cc2[nH]1	-5%	-2%
N#Cc1c(Sc2ncc(C(F)(F)F)cc2Cl)nsc1C/C=N\OCc1c(F)cccc1Cl	4µM*	-6%
Cc1nc2ccn(Cc3ccco3)c(=O)c2cc1C(=O)N1CCN(c2ccc(F)cc2)CC1	?	-7%
CCCCOC(C)=O	0%	-2%
Cc1ccc(CNC(=O)c2oc3ccc(S(=O)(=O)N4CCCC(C)C4)cc3c2C)cc1 (centres undefined)	-3%	-4%
O=c1c(-c2cc(F)cc(F)c2)nc2cnc(N3CCOCC3)nc2n1C[C@H]1CCCO1	-1%	7%
Cn1c(=O)oc2cc(S(=O)(=O)Nc3ccc4c(c3)OCO4)ccc21	32µM*	2%
O=[N+]([O-])c1ccc(Cl)cc1Cl	5%	4%
COc1ccc(CCn2c(C)cc(C(=O)CSc3nc(N)cc(=O)[nH]3)c2C)cc1	25µM*	0%
COc1cccc(NC(=O)Cn2c(=O)n(-c3ccc(Cl)cc3)c(=O)c3oc4ccccc4c32)c1	-6%	-4%
O=C(Cn1c(=O)n(Cc2nc(-c3ccccc3)no2)c(=O)c2ccccc21)Nc1cccc(Cl)c1	?	-3%
NC(=S)N/N=C/c1ccc2ccccc2c1	0.79µM*	2.2µM*
Cc1oc2c(cc(NS(=O)(=O)c3cccs3)c3ccccc32)c1C(=O)OC(C)C	32µM*	-3%
O=C(O)c1ccc2c(c1)N(Cc1ccc(F)cc1Cl)C(=O)c1ccccc1S2	?	-1%
Cc1cccc(C(=O)N=c2c(C#N)cc3c(=O)n4cccc(C)c4nc3n2Cc2ccco2)c1	16µM*	8.9µM*
CCCCOC(=O)/C(C#N)=C\c1ccc(-c2ccc(Cl)cc2)o1	0%	2%
O=C(O)CCCN1CCCCC1	6%	3%
Cc1ccc2c(CC(=O)Nc3nnc(C(C)C)s3)coc2c1C	-3%	-3%
CCN(CC)S(=O)(=O)c1ccc(NC(=O)CCc2c(C)nc3cc(-c4ccc(Cl)cc4)nn3c2C)cc1	?	-1%
SMILES	Cruzain inh noDet	Cruzain Triton
Cc1c(C(=O)N/N=C/c2ccccc2)[nH]c2ccc(Cl)cc12	-2%	-7%
Cc1cccc(-n2c(=O)c3c4c(sc3n3c(C)nnc23)CCCC4)c1	2%	7%
CC(=O)N1CCc2cc(S(=O)(=O)C(C)CC(=O)Nc3ccc(Br)c(C)c3)ccc21 (centres undefined)	-5%	-6%
Cc1ccc(-c2cc(C(=O)OCC(=O)Nc3ncc(C(F)(F)F)cc3Cl)c3ccccc3n2)cc1	?	-3%
CC1(C)c2ssc(=S)c2-c2ccccc2N1C(=O)c1ccco1	?	-4%
COc1nc(Oc2ccc(C(=O)O)cc2)nc(Oc2ccc(C(=O)O)cc2)n1	-7%	5%
O=c1cc(CN2CCN(c3cccc(Cl)c3)CC2)c2cc(O)c(-c3ccccc3)cc2o1	7.9µM*	4%
O=C1C(Cl)=C(Cl)C(=O)C(Cl)=C1Cl	-26%	-18%
O=C(CNC(=O)c1ccc(Cl)cc1Cl)OCC(=O)c1ccc2c(c1)OCCO2	3.2µM*	3.2µM*
O=C(NC(=S)Nc1ccc(NC(=O)c2cccs2)cc1)c1cc2ccccc2o1	?	-12%
O=C(Nc1cccc(C(F)(F)F)c1)c1ccc2snnc2c1	-12%	-4%
CCOc1ccc(-c2csc(/C(C#N)=C/c3ccc(Br)cc3)n2)cc1	-8%	-1%
